Experimental data published in publication PMC5540273 (PLoS ONE, 2017).
Read-outs that look alike come from different tables or passages of the source.

Key:
Conditions in all cases: n = 1
TNIK = system: TNIK
TNK1 = system: TNK1
TNK2 = system: TNK2
TNNI3K = system: TNNI3K
TRKA = system: T1, TRKA
T1 construct: gene NTRK1

TRKB = system: TRKB
TRKC = system: T2, TRKC
T2 construct: gene NTRK3

TRPM6 = system: TRPM6
TSSK1B = system: TSSK1B
TSSK3 = system: TSSK3
[1] = concentration: 1 μM, replicates: in singlicate
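Also: KINOMEscan kinase panel screen.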

Structure (SMILES) | %Inh (TNIK; [1]) [%] | %Inh (TNK1; [1]) [%] | %Inh (TNK2; [1]) [%] | %Inh (TNNI3K; [1]) [%] | %Inh (TRKA; [1]) [%] | %Inh (TRKB; [1]) [%] | %Inh (TRKC; [1]) [%] | %Inh (TRPM6; [1]) [%] | %Inh (TSSK1B; [1]) [%] | %Inh (TSSK3; [1]) [%] | %Inh (TNIK; 1 µM) [%] | %Inh (TNK1; 1 µM) [%] | %Inh (TNK2; 1 µM) [%] | %Inh (TNNI3K; 1 µM) [%] | %Inh (TRKA; 1 µM) [%] | %Inh (TRKB; 1 µM) [%] | %Inh (TRKC; 1 µM) [%] | %Inh (TRPM6; 1 µM) [%] | %Inh (TSSK1B; 1 µM) [%] | %Inh (TSSK3; 1 µM) [%]
CN1C(=O)C(Nc2ccc(Cl)c(C(=O)O)c2)=C(c2ccc(Cl)cc2)C1=O [SB-404290] | 13 | 13 | 0 | 0 | 0 | 0 | 22 | 10 | 0 | 0 |  |  |  |  |  |  |  |  |  | 
COc1ccc2nc(-c3cccc(C)n3)nc(Nc3ccncc3)c2c1 [GSK204919] | 9 | 0 | 15 | 16 | 0 | 0 | 0 | 0 | 0 | 14 |  |  |  |  |  |  |  |  |  | 
O=S(=O)(c1ccc(-c2ccnc3[nH]ccc23)cc1)N1CCCC1 [GSK846226] | 0 | 0 | 9 | 3 | 69 | 0 | 0 | 26 | 10 | 18 |  |  |  |  |  |  |  |  |  | 
CC(=O)Nc1nc2cnc(Nc3cc(NC(=O)c4cccc(CCC#N)c4)ccc3C)nc2s1 | 7 | 0 | 9 | 7 | 0 | 6 | 5 | 3 | 2 | 0 |  |  |  |  |  |  |  |  |  | 
Cl.c1ccc(-c2n[nH]cc2-c2ccnc(-c3ccc(CN4CCOCC4)cc3)c2)nc1 [GW776245] | 30 | 42 | 0 | 0 | 0 | 0 | 0 | 0 | 0 | 0 |  |  |  |  |  |  |  |  |  | 
O=C(Nc1n[nH]c2nc(-c3nccs3)c(Br)cc12)C1CC1 [SB-742251] | 0 | 0 | 16 | 4 | 59 | 62 | 66 | 0 | 0 | 15 |  |  |  |  |  |  |  |  |  | 
COc1ccccc1CNC(=O)c1cc(C(=O)c2ccccc2C)c[nH]1 [GSK364507] | 0 | 0 | 17 | 0 | 0 | 24 | 2 | 21 | 16 | 6 |  |  |  |  |  |  |  |  |  | 
COc1cc2nccc(Nc3ccc(NC(=O)c4ccc(C)cc4)c(O)c3)c2cc1OC.Cl [GW440132] | 0 | 26 | 48 | 4 | 36 | 0 | 0 | 5 | 3 | 18 |  |  |  |  |  |  |  |  |  | 
COc1cc2ncnc(Nc3ccc4nc(-c5ccccc5)[nH]c4c3)c2cc1OC.Cl [GW282450] | 0 | 0 | 9 | 14 | 48 | 0 | 0 | 38 | 0 | 21 |  |  |  |  |  |  |  |  |  | 
Cc1cccc(-c2cc(Nc3ccncc3)c3ccccc3n2)n1 [GSK223675] | 0 | 0 | 0 | 0 | 0 | 0 | 0 | 0 | 0 | 11 |  |  |  |  |  |  |  |  |  | 
COC(=O)c1c(-c2ccccc2)c2cc(OC)ccc2c(=O)n1Cc1ccccc1 | 1 | 0 | 0 | 0 | 0 | 0 | 0 | 11 | 10 | 0 |  |  |  |  |  |  |  |  |  | 
Cc1c(Cn2ccn3c(=O)cc(N4CCOCC4)nc23)cccc1C(F)(F)F [GSK2289044] | 3 | 0 | 6 | 2 | 1 | 0 | 0 | 12 | 12 | 6 |  |  |  |  |  |  |  |  |  | 
CC(C)(C)c1ccc(C(=O)Nc2cn3cc(-c4cccnc4)ccc3n2)cc1 | 25 | 0 | 17 | 0 | 10 | 11 | 1 | 0 | 0 | 0 |  |  |  |  |  |  |  |  |  | 
O=c1cc(N2CCOCC2)nc2n(Cc3cccc(Cl)c3Cl)ccn12 [GSK2286295] | 0 | 8 | 12 | 13 | 0 | 0 | 0 | 25 | 0 | 47 |  |  |  |  |  |  |  |  |  | 
Cl.NC(=O)c1cccc(Nc2nccc(Nc3ccc(Oc4cccc(Cl)c4)c(Cl)c3)n2)c1 [GW659008] | 2 | 77 | 29 | 4 | 0 | 0 | 0 | 13 | 0 | 4 |  |  |  |  |  |  |  |  |  | 
Nc1ncnc2[nH]c(-c3ccccc3)nc12 [AH5015] | 1 | 0 | 24 | 11 | 0 | 45 | 26 | 4 | 9 | 7 |  |  |  |  |  |  |  |  |  | 
COc1ccccc1-c1ccc2c(NC(=O)C3CC3)n[nH]c2n1 [SB-711239] | 0 | 4 | 8 | 14 | 24 | 0 | 20 | 0 | 0 | 21 |  |  |  |  |  |  |  |  |  | 
COc1ccc(CNC(=O)NC2CCN(c3ccnc(Nc4cc(OC)c(OC)c(OC)c4)n3)C2)cc1 (stereo not drawn) [GSK1379748] | 0 | 0 | 4 | 10 | 73 | 23 | 40 | 18 | 0 | 10 |  |  |  |  |  |  |  |  |  | 

Structure (SMILES) | %Inh (TNIK; [1]) [%] | %Inh (TNK1; [1]) [%] | %Inh (TNK2; [1]) [%] | %Inh (TNNI3K; [1]) [%] | %Inh (TRKA; [1]) [%] | %Inh (TRKB; [1]) [%] | %Inh (TRKC; [1]) [%] | %Inh (TRPM6; [1]) [%] | %Inh (TSSK1B; [1]) [%] | %Inh (TSSK3; [1]) [%] | %Inh (TNIK; 1 µM) [%] | %Inh (TNK1; 1 µM) [%] | %Inh (TNK2; 1 µM) [%] | %Inh (TNNI3K; 1 µM) [%] | %Inh (TRKA; 1 µM) [%] | %Inh (TRKB; 1 µM) [%] | %Inh (TRKC; 1 µM) [%] | %Inh (TRPM6; 1 µM) [%] | %Inh (TSSK1B; 1 µM) [%] | %Inh (TSSK3; 1 µM) [%]
Cc1cc(N2Cc3ccccc3C2)nc(Nc2ccc(S(=O)(=O)N3CCOCC3)cc2)n1.Cl [GSK1669917] | 0 | 0 | 7 | 0 | 0 | 0 | 0 | 9 | 0 | 8 |  |  |  |  |  |  |  |  |  | 
Cc1cccc(-c2nc(Nc3ccncc3)c3ccccc3n2)n1 [GW855857] | 29 | 39 | 0 | 20 | 0 | 0 | 0 | 0 | 0 | 0 |  |  |  |  |  |  |  |  |  | 
Cc1cccc(-c2nc(Nc3cccc(C(N)=O)c3)c3ccccc3n2)n1 [GW876019] | 2 | 5 | 15 | 0 | 0 | 0 | 0 | 0 | 10 | 0 |  |  |  |  |  |  |  |  |  | 
Cn1ccc2ncnc(Oc3ccc(NC(=O)Nc4ccccc4)cc3)c21 | 3 | 0 | 0 | 0 | 4 | 0 | 15 | 0 | 0 | 0 |  |  |  |  |  |  |  |  |  | 
C[C@@H]1CCCCN1c1cc(-c2ccc3c(N)n[nH]c3c2)nc(N)n1 [GSK2258759] | 0 | 0 | 18 | 0 | 0 | 0 | 0 | 16 | 0 | 2 |  |  |  |  |  |  |  |  |  | 
COc1cc2ncn(-c3cc(OCC4CCCO4)c(C(N)=O)s3)c2cc1OC (stereo not drawn) [GSK204607] | 27 | 0 | 17 | 0 | 15 | 0 | 0 | 0 | 0 | 10 |  |  |  |  |  |  |  |  |  | 
O=C(Nc1n[nH]c2cc(-c3cccc(F)c3F)ccc12)C1CC1 [SB-733894] | 72 | 10 | 2 | 0 | 38 | 11 | 34 | 0 | 0 | 0 |  |  |  |  |  |  |  |  |  | 
Cc1ccc(NC(=O)Nc2cccc(C(F)(F)F)c2)cc1 [GSK955403] |  |  |  |  |  |  |  |  |  |  | 3 | 17 | 2 | 0 | 0 | 0 | 0 | 0 | 0 | 8
COc1ccc(Nc2nccc(NCCNC(=O)Nc3ccccc3F)n2)cc1 [GSK1379901] | 0 | 0 | 31 | 14 | 0 | 0 | 18 | 11 | 0 | 7 |  |  |  |  |  |  |  |  |  | 
Nc1nc(-c2nccs2)c(-c2ccnc3ccccc23)s1 [GW693542] | 10 | 0 | 24 | 4 | 0 | 0 | 23 | 4 | 16 | 79 |  |  |  |  |  |  |  |  |  | 
Cc1ccc(NC(=O)Nc2cccc(Cl)c2)cc1-c1ccc(C(=O)Nc2ccncc2)cc1 [GSK1398468] | 0 | 0 | 12 | 64 | 0 | 0 | 6 | 0 | 0 | 8 |  |  |  |  |  |  |  |  |  | 
CS(=O)(=O)c1ccc(-c2c(-c3ncn[nH]3)sc(N3CCOCC3)c2C#N)cc1 | 20 | 55 | 17 | 0 | 13 | 0 | 0 | 0 | 29 | 5 |  |  |  |  |  |  |  |  |  | 
NC(=O)c1nnc2ccccc2c1N | 3 | 0 | 0 | 5 | 74 | 20 | 10 | 24 | 5 | 11 |  |  |  |  |  |  |  |  |  | 
O=C(O)COc1ncnc2cc(-c3ccc4[nH]ncc4c3)sc12 | 10 | 0 | 0 | 0 | 33 | 42 | 0 | 6 | 0 | 0 |  |  |  |  |  |  |  |  |  | 
COc1ccc(C2=C(Nc3cccc(C(=O)O)c3)C(=O)NC2=O)cc1 [SB-390765] | 0 | 5 | 6 | 0 | 47 | 0 | 22 | 0 | 8 | 0 |  |  |  |  |  |  |  |  |  | 
Fc1cc(Cl)ccc1Nc1ccnc2cc(I)ccc12 [GW551191] | 31 | 6 | 10 | 15 | 0 | 37 | 24 | 0 | 32 | 3 |  |  |  |  |  |  |  |  |  | 
Cc1c(O)cccc1Nc1ccnc2ccc(C(F)(F)F)cc12.Cl [GW466413] | 0 | 0 | 17 | 0 | 9 | 0 | 31 | 0 | 0 | 1 |  |  |  |  |  |  |  |  |  | 
CCn1c(-c2ccccn2)nc2cnccc21 [SB-736398] | 0 | 7 | 9 | 0 | 0 | 59 | 52 | 0 | 5 | 12 |  |  |  |  |  |  |  |  |  | 
